Here are results for 12 molecules from PubChem BioAssay (NCI).

The panel holds about 83,000 compounds, 20% with a hit somewhere; the sample as a whole holds those more often.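 Method: cells in 96-well plates; compound added at one concentration; 48 h incubation; percent growth measured; values under 10 scored active.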 Unmarked numbers belong to inactive results. Activity calls are given as the source filed them.

Test systems include SR leukemia; RPMI-8226 leukemia; OVCAR-8 ovarian; OVCAR-5 ovarian; OVCAR-4 ovarian; IGROV1 ovarian; OVCAR-3 ovarian; HS 578T breast; NCI/ADR-RES ovarian; BT-549 breast; MDA-MB-435 melanoma; SW-620 colon; MCF7 breast; HCT-116 colon; HCC-2998 colon; KM12 colon; SK-OV-3 ovarian; T-47D breast.
What all share (experiment): NCI-60 one-dose screen, 48 h (100 = growth as untreated, 0 = no growth, -100 = all killed)
Common to all, as to settings: 10 µM unless noted

As for `CCN1C(=O)N(CC)C2C1NN=c1s/c(=C\c3ccccn3)c(=O)n12` (stereo not given), the growth in the assay with SR leukemia is 5.28% (active); with RPMI-8226 leukemia it was 22.5%; in the assay with OVCAR-8 ovarian, 31.2%; with OVCAR-5 ovarian, 58.9%; in the assay on OVCAR-4 ovarian it was 50.2%; with IGROV1 ovarian, 43.7%. Also, the growth with OVCAR-3 ovarian was 2.57% (active); with HS 578T breast, 7.13% (active); with NCI/ADR-RES ovarian, 2.1% (active); with BT-549 breast, 80%; in the assay with MDA-MB-435 melanoma, -62.1% (active); in the assay on SW-620 colon it was 23.7%. Also, the growth in the assay on MCF7 breast was 22.5%; in the assay with HCT-116 colon it was 23.6%; in the assay on HCC-2998 colon, 65.8%; with KM12 colon, 26%.
As to `COc1ccc(OC)c(/C=C2\Oc3cc(OCCN4CCCC4)ccc3C2=O)c1`, the growth was 56.6% in the assay with SR leukemia; 93.5% with RPMI-8226 leukemia; 92% in the assay with OVCAR-8 ovarian; 94.5% in the assay on OVCAR-5 ovarian; 98.5% in the assay on OVCAR-4 ovarian; 95.8% with IGROV1 ovarian. Moreover, the growth in the assay with OVCAR-3 ovarian was 101%; with HS 578T breast it was 86.4%; with NCI/ADR-RES ovarian, 86.4%; with BT-549 breast, 95.7%; in the assay on MDA-MB-435 melanoma, 97%; in the assay with SW-620 colon, 81.4%. Also, the growth with MCF7 breast was 88.1%; in the assay on HCT-116 colon it was 69%; in the assay on HCC-2998 colon, 98.7%; with KM12 colon it was 85.4%.
`CC(C)C[C@H](NC(=O)[C@@H](Cc1ccccc1)n1ccc(Nc2ccccc2)cc1=O)B(O)O`: the growth in the assay with SR leukemia is 21%; with OVCAR-8 ovarian it was 8.16% (active); in the assay on OVCAR-5 ovarian, 16%; in the assay with OVCAR-4 ovarian it was 33.9%; with SK-OV-3 ovarian it was 46.1%; in the assay with IGROV1 ovarian, -35.1% (active). Moreover, the growth in the assay on OVCAR-3 ovarian is -61% (active); in the assay with HS 578T breast it was 22.8%; with NCI/ADR-RES ovarian it was 75%; in the assay on T-47D breast it was -15.4% (active); in the assay on BT-549 breast, -10.5% (active); in the assay on MDA-MB-435 melanoma it was -51.3% (active). Also, the growth was -10.4% (active) with SW-620 colon; 21.1% in the assay on MCF7 breast; -37.9% (active) in the assay with HCT-116 colon; -83.8% (active) with HCC-2998 colon; -55.1% (active) in the assay on KM12 colon.
`COc1ccc(OC)c(-c2ccc(-c3ccccc3N)c3[nH]c4ccccc4c23)c1`: the growth in the assay on SR leukemia is 81.7%; in the assay with OVCAR-8 ovarian, 83.8%; with OVCAR-5 ovarian, 110%; in the assay with OVCAR-4 ovarian, 69.6%; in the assay with SK-OV-3 ovarian, 88.6%; in the assay on IGROV1 ovarian, 59.5%. For the same molecule, the growth in the assay with OVCAR-3 ovarian was 75.1%; with HS 578T breast, 94.3%; in the assay with NCI/ADR-RES ovarian, 85.8%; in the assay on T-47D breast, 62.8%; with BT-549 breast, 72.5%; with MDA-MB-435 melanoma, 105%. In addition, the growth is 80.7% with SW-620 colon; 69.8% in the assay with MCF7 breast; 61.6% with HCT-116 colon; 102% with HCC-2998 colon; 72.9% in the assay with KM12 colon.
In the case of `Cc1ccnc2nc(C(=O)OCC(=O)Nc3ccc(-c4ccccc4)cc3)nn12`, the growth with SR leukemia is 53.3%; in the assay on OVCAR-8 ovarian, 102%; in the assay with OVCAR-5 ovarian it was 96%; in the assay with OVCAR-4 ovarian, 95%; in the assay on SK-OV-3 ovarian, 116%; in the assay with IGROV1 ovarian, -5.67% (active). In addition, the growth with OVCAR-3 ovarian is 112%; in the assay with HS 578T breast, 125%; with NCI/ADR-RES ovarian, 98.3%; with T-47D breast, 111%; with MDA-MB-435 melanoma, 107%; with SW-620 colon, 109%. The values for the growth in the assay with HCT-116 colon, in the assay on HCC-2998 colon and in the assay on KM12 colon were 96%, 105% and 119%, respectively.
On to `CCC(c1ccc(OC)cc1)C(CC)c1ccc(O)c(CN2CCCC2)c1` (stereo not given), for which the growth in the assay with SR leukemia is -43% (active); in the assay on OVCAR-8 ovarian, 36.7%; in the assay with OVCAR-5 ovarian, 63%; with OVCAR-4 ovarian, 31.7%; in the assay on SK-OV-3 ovarian it was 34.5%; in the assay with OVCAR-3 ovarian, 20.3%. For the same molecule, the growth was 12.4% with HS 578T breast; 18.7% in the assay on NCI/ADR-RES ovarian; -33% (active) in the assay with T-47D breast; 2.58% (active) in the assay on BT-549 breast; -31.6% (active) in the assay on MDA-MB-435 melanoma; 0.333% (active) with SW-620 colon. Besides, the growth was -44.4% (active) in the assay with MCF7 breast, 35.9% with HCT-116 colon, -83% (active) in the assay with HCC-2998 colon and 27.9% in the assay on KM12 colon.
`COc1ccc2c(c1)NC(=O)CN2c1nc(NC2CC2)nc2ccccc12`: the growth is 31.5% in the assay with SR leukemia; 18.3% in the assay on OVCAR-8 ovarian; 44% with OVCAR-5 ovarian; 40.3% with OVCAR-4 ovarian; 23.9% in the assay on SK-OV-3 ovarian; 24.5% with IGROV1 ovarian. For the same molecule, the growth in the assay with OVCAR-3 ovarian is -19.7% (active); in the assay on HS 578T breast, 26.6%; with NCI/ADR-RES ovarian, 5.39% (active); with T-47D breast, 13.2%; with BT-549 breast, -17% (active); in the assay on MDA-MB-435 melanoma, -36% (active). Further, the growth with SW-620 colon was 23.6%; in the assay on MCF7 breast, 9.56% (active); in the assay with HCT-116 colon it was 0.461% (active); in the assay with HCC-2998 colon, 6.95% (active); with KM12 colon it was 3.45% (active).
Consider `O=S(=O)(NCCNc1nccc(-c2c(-c3ccccc3)nc3sccn23)n1)c1ccc(O)cc1`, for which the growth in the assay on SR leukemia was 18.2%; in the assay on OVCAR-8 ovarian it was 40.8%; in the assay with OVCAR-5 ovarian, 87.1%; with OVCAR-4 ovarian, 56.5%; in the assay on SK-OV-3 ovarian, 65.3%; with IGROV1 ovarian it was 22%. Besides, the growth with OVCAR-3 ovarian is 38.9%; in the assay with HS 578T breast it was 64.6%; in the assay on NCI/ADR-RES ovarian, 85.5%; with T-47D breast, 41.2%; in the assay with BT-549 breast it was 48.9%; in the assay with MDA-MB-435 melanoma, 10.5%. The growth in the assay on SW-620 colon is 30%; in the assay with MCF7 breast, 18.5%; in the assay with HCT-116 colon, 21.5%; in the assay on HCC-2998 colon it was 64.9%; in the assay with KM12 colon it was 21.6%.
`CCOC(=O)c1ccccc1NC(c1ccccc1)c1ccc2cccnc2c1O` (stereo not given): the growth was 17.7% in the assay with SR leukemia; 17% with OVCAR-8 ovarian; 53.7% in the assay on OVCAR-5 ovarian; 21.5% with OVCAR-4 ovarian; 14.1% with SK-OV-3 ovarian; 41.8% in the assay on IGROV1 ovarian. Also, the growth in the assay with OVCAR-3 ovarian is 32.6%; in the assay on HS 578T breast, 71.6%; with NCI/ADR-RES ovarian, 11.9%; with BT-549 breast it was 17.9%; with MDA-MB-435 melanoma, 39.4%; in the assay on SW-620 colon, 37.5%. Besides, the growth is 16.1% in the assay with MCF7 breast, 27.3% in the assay on HCT-116 colon, 51.8% with HCC-2998 colon and 29.8% in the assay with KM12 colon.
As to `Cc1ccc2c(c1)C(=O)C(c1c(-c3[nH]c(=O)c4ccc(C)cc4c3O)c(O)c3ccccc3c1O)=NC2=O`, the growth is 23.1% in the assay with SR leukemia; 14.4% in the assay on OVCAR-8 ovarian; 66.4% with OVCAR-5 ovarian; 25.2% in the assay on OVCAR-4 ovarian; 44% with SK-OV-3 ovarian; 6.46% (active) in the assay with IGROV1 ovarian. Moreover, the growth is -38.7% (active) with OVCAR-3 ovarian; 32.4% in the assay on HS 578T breast; 14.9% with NCI/ADR-RES ovarian; 11.9% with T-47D breast; 32.7% with BT-549 breast; 30.7% in the assay on MDA-MB-435 melanoma. The growth in the assay with SW-620 colon is 7.11% (active); in the assay on MCF7 breast it was 12.3%; in the assay on HCT-116 colon, 12.9%; in the assay on HCC-2998 colon it was 62%; in the assay on KM12 colon, 18.5%.
As to `Clc1ccc(-c2nc(-c3ccco3)cn3ccnc23)cc1`, the growth with SR leukemia was 63.4%; in the assay with OVCAR-8 ovarian, 49.8%; with OVCAR-5 ovarian, 87.9%; in the assay with OVCAR-4 ovarian it was 41.3%; in the assay with IGROV1 ovarian, 40.7%; in the assay with OVCAR-3 ovarian, 50.7%. Moreover, the growth in the assay with HS 578T breast is 74%; with NCI/ADR-RES ovarian it was 70.1%; with T-47D breast, 40.2%; with BT-549 breast, 84.5%; in the assay with MDA-MB-435 melanoma, 78.6%; with SW-620 colon it was 72.7%. The growth with MCF7 breast was 27.2%; with HCC-2998 colon it was 58.2%; in the assay on KM12 colon, 48.7%.
`ClC1=C(Cl)C(Cl)=C(Cl)C1=Cc1ccc(Cl)cc1Cl`: the growth was 2.92% (active) in the assay on SR leukemia; 2.92% (active) with OVCAR-8 ovarian; 8.75% (active) in the assay with OVCAR-5 ovarian; 5.94% (active) in the assay with OVCAR-4 ovarian; 38.5% with SK-OV-3 ovarian; 7.32% (active) in the assay with IGROV1 ovarian. Further, the growth in the assay with OVCAR-3 ovarian was -83.7% (active); in the assay on HS 578T breast it was 11.6%; in the assay on NCI/ADR-RES ovarian, -34.8% (active); in the assay on T-47D breast it was -0.12% (active); in the assay with BT-549 breast, -26.3% (active); in the assay with MDA-MB-435 melanoma, -52.4% (active). Further, the growth was -43.9% (active) in the assay on SW-620 colon, -55.5% (active) with HCT-116 colon, -89.7% (active) in the assay with HCC-2998 colon and -78.9% (active) in the assay with KM12 colon.
